TGFb SMAD3 inh = qHTS for Inhibitors of TGF-b. HepG2 CAGA-GFP TGF-b/SMAD3 reporter, GFP fluorescence, 18 h; TGF-beta stimulated, 500 pg/mL final. Potency, µM (series often up to 46.1 µM), without a hit: top-dose activity, negative = inhibition, usual class: inhibitors. hit rate 1.2% among 410,000. AID 588855, 2011; also: % is scaled to controls: 0 for no effect and ±100 for the full control effect; nearly all actives have a fitted effect of over 65% in size
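Cell-based qHTS in HEPG2 carrying a CAGA-GFP Smad reporter; compounds added before 500 pg/mL final TGF-beta, 18 h incubation at 37 degrees C, GFP fluorescence quantified per cell by imaging cytometry.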
ATXN viability = Viability Counterscreen for Primary qHTS for Inhibitors of ATXN expression; S2 cells (HEK-293 line with an ATXN2-luciferase reporter) viability, CellTiter-Fluor protease fluorescence, 24 h; Potency, µM (series often up to 56.7 µM), hits mostly cytotoxic; hit rate 0.49% among 400,000; AID 651635, 2014; also: nearly all actives have a fitted effect of over 40% in size
HepG2 tox = qHTS for Inhibitors of TGF-b: Cytotox Counterscreen | HepG2 CAGA-GFP viability, ATP luminescence, 18 h | Potency, µM (series often up to 46.1 µM), without a hit: at the top dose activity change, negative = cytotoxicity, actives largely listed as cytotoxic | hit rate 0.76% among 410,000 | AID 588856, 2011
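CellTiter-Glo luminescence gave cytotoxicity after 18 hours at 37 degrees C. The cells were HepG2 CAGA-GFP in 1% FBS DMEM, stimulated with 500 pg/mL TGF-beta after compound addition. %Activity was normalised to no-cell wells (complete cell-killing) and DMSO (no toxicity), and curves were fitted and classified.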
ATXN2 expr inh = Primary qHTS for Inhibitors of ATXN expression. HEK-293 ATXN2-luciferase reporter, luminescence, 24 h. Potency, µM (highest dose often 57 µM), for the others: at the highest dose activity change, negative = inhibition, most hits filed as inhibitors. hit rate 0.72% among 360,000; also: % is scaled to controls: 0 for no effect and ±100 for the full control effect; nearly all actives have a fitted effect of over 55% in size
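qHTS (up to 57 uM final) was run with 24 h compound exposure of reporter cells at 37 °C. Each well was multiplexed: SteadyGlo luminescence measured ATXN2-luciferase expression after a fluorogenic Gly-Phe-AFC viability readout (25 uM final).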
DT40 TDP1 no CPT = qHTS for Inhibitors of human tyrosyl-DNA phosphodiesterase 1 (TDP1): qHTS in cells in absence of CPT; AID 686978, 2013; hit rate 15% among 420,000; DT40 Tdp1-/- hTDP1 cells, no CPT, ATP luminescence, 48 h; Potency, µM (titrated, usually from 46.2 µM), inactives show at the highest dose activity change, negative = growth inhibition, most hits filed as inhibitors; also: % is scaled to controls: 0 for no effect and ±100 for the full control effect; nearly all actives have a fitted effect of over 55% in size
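Growth of hTDP1-complemented DT40 Tdp1-knockout cells is measured by ATP luminescence after at least 48 hr compound exposure at 37 °C, with DMSO substituting for the 20 nM CPT used in the parallel screen.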
TDP1 cell CPT = qHTS for Inhibitors of human tyrosyl-DNA phosphodiesterase 1 (TDP1): qHTS in cells in presence of CPT; chicken DT40 Tdp1-/-;hTDP1 cells + 20 nM CPT, ATP luminescence, 48 h; hit rate 12% among 420,000; Potency, µM (titrated, usually from 46.2 µM), for the others: top-dose activity change, negative = growth inhibition, usual class: inhibitors; also: % is scaled to controls: 0 for no effect and ±100 for the full control effect; nearly all actives have a fitted effect of over 55% in size
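Chicken DT40 Tdp1-/- cells stably complemented with human TDP1 were seeded at 400 cells/well in medium containing 20 nM camptothecin, exposed to pin-transferred compounds, and grown at 37 °C for at least 48 hr. Viability was read as ATP luminescence.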
Starred values were filed as active, the others as inactive; i = inactive; ? = inconclusive; . = not tested or not shown; [ ] = dose if it differs, or a comment. Compounds with a hit are over-represented: about 17% of the library has one in this group of screens. Calls follow the shape of the dose curve; as a rule, active = well fitted curve in the direction sought with a large enough effect; inconclusive = small, poorly fitted or top-dose-only effect, or another doubt; inactive = no such curve, though single readings can be large; an effect the other way counts as inactive or inconclusive. Potency is read from the fitted curve at half-maximal effect.

SMILES | TGFb SMAD3 inh | ATXN viability | HepG2 tox | ATXN2 expr inh | DT40 TDP1 no CPT | TDP1 cell CPT
COc1cccc(-c2cn3c(n2)sc2cc(C(=O)NCCc4ccc(OC)c(OC)c4)ccc23)c1 | -32% | . | -47% | . | 2.3µM* | 4.6µM*
CC(C)Oc1cc(F)ccc1-c1cc(C(=O)NCc2cccnc2)[nH]n1 | 28% | i | 8% | 2% | ? | 7%
O=P(c1ccccc1)(c1ccccc1)c1nc(-c2ccccc2)oc1NCc1ccccc1 | 1% | i | 7% | -2% | 18µM* | ?
COCCNc1nc2cc(-c3ccsc3)sc2c(=O)n1C | -15% | i | -4% | -4% | -40% | ?
CC1CC(C)CN(CCOCCSc2ccccc2)C1 (stereo not given) | 7% | i | -6% | -20% | 16µM* | ?
CC1CN(C(=S)Nc2ccccc2)N(c2ccccc2)C1 (stereo not given) | 1% | i | -2% | -2% | 20% | 5%
CN(C(=O)CN1C(=O)/C(=C/c2ccccc2F)SC1=S)C1CCS(=O)(=O)C1 (stereo not given) | 2% | i | -19% | 30% | ? | 18µM*
COc1ccc(Cn2cc(C(=O)c3ccc(C)c(C)c3)c(=O)c3ccccc32)cc1 | ? | . | -18% | ? | 16µM* | ?
COc1cc2c(cc1OC)CN(C(=O)CCNC(=O)c1ccc(Br)cc1)CC2 | 0% | i | -5% | 0% | -7% | ?
Cc1oc2ccc(O)c(CN3CCN(C)CC3)c2c1C(=O)Nc1ccc(C(C)C)cc1 | -25% | i | -25% | -8% | 21µM* | 16µM*
C[C@H](CO)N1C[C@H](C)[C@H](CN(C)S(C)(=O)=O)OCc2ccccc2-c2c(n(C)c3ccccc23)C1=O | 0% | i | -1% | 6% | -23% | -21%
Cn1c(=O)c2c(nc(N3CCc4ccccc4C3)n2Cc2ccccc2F)n(C)c1=O | ? | ? | -25% | -13% | 16µM* | 13µM*
COc1ccccc1C(=O)OCC(=O)Nc1cccc(S(=O)(=O)N2CCCC2)c1 | 6% | i | 0% | -4% | ? | -16%
Cc1noc(C)c1S(=O)(=O)N(C)C[C@H]1Oc2ccc(NC(=O)NC(C)C)cc2C(=O)N([C@H](C)CO)C[C@@H]1C | 2% | i | -1% | 4% | 16% | 24%
S=c1[nH]nc(C2CCCCC2)n1/N=C/C=C/c1ccccc1 | ? | i | -40% | -17% | ? | 26µM*
O=C(O)CCc1nc2cc(C(F)(F)F)ccc2n(Cc2ccccc2)c1=O | 0% | i | 5% | -17% | ? | -29%
Cc1cccc(C)c1NC(=O)CCS(=O)(=O)c1ccc2c(c1)CC(C)N2C(=O)C1CC1 (stereo not given) | -28% | . | -22% | . | ? | ?
C/C=C1\[C@H]2C=C(C)C[C@]1(N)c1ccc(=O)[nH]c1C2 | . | i | . | 15% | -3% | -4%
COc1ccccc1S(=O)(=O)N1CCN(c2nc(-c3cccs3)nc3ccccc23)CC1 | . | . | . | . | 7.9µM* | 10µM*
Cc1ccc(S(=O)(=O)Nc2ccc3[nH]c(=O)sc3c2)cc1C | -27% | . | -28% | . | 16µM* | ?
Cc1ccc(OCC(=O)Nc2ccc3[nH]c(=O)sc3c2)cc1 | 22% | i | -19% | 1% | -25% | 5%
CCCCN(c1ccccc1)S(=O)(=O)c1cccc2cccnc12 | -21% | i | -15% | . | 15µM* | ?
Cc1ccc(NC(=O)CC2Nc3cccc4cccc(c34)NC2=O)cc1 (stereo not given) | 11µM* | . | -28% | . | 6.5µM* | ?
Cc1ccccc1C(c1ncccc1C)N(C)C(=O)C1CCN(CCOc2ccc(Cl)cc2Cl)CC1 (stereo not given) | ? | 25µM* | -86% | ? | ? | ?
COc1cccc(NC(=O)[C@@H]2CCC(=O)N2C2OC(=O)c3ccccc32)c1 (stereo not given in full) | 32% | i | 43% | 8% | -8% | 11%
SMILES | TGFb SMAD3 inh | ATXN viability | HepG2 tox | ATXN2 expr inh | DT40 TDP1 no CPT | TDP1 cell CPT
N[C@@H](C(=O)N[C@@H]1C(=O)N2C(C(=O)O)=C(CSc3cn[nH]n3)CS[C@H]12)c1ccc(O)cc1 | . | i | . | . | 4% | 9%
O=c1c(N=Nc2ccc(O)cc2)c(-c2ccccc2)[nH]n1-c1ccc([N+](=O)[O-])cc1 | 0% | ? | -1% | -18% | 16µM* | ?
COc1ccc(S(=O)(=O)c2c(Nc3cccc(C)c3C)sc(C(=O)c3ccccc3)c2N)cc1 | 19% | . | -1% | . | 3.3µM* | 2.9µM*
CCOc1ccc(C(=O)CN2CCN(S(=O)(=O)c3ccc(OC)cc3)CC2)cc1 | ? | i | -16% | -6% | ? | 18µM*
Cc1cc(C)n2nc(NCc3ccccc3)nc2n1 | -12% | . | 1% | . | -1% | 0%
CCCC(O)(c1ccc(Cl)cc1)C(CN1CCOCC1)c1ccccc1 (stereo not given) | 13µM* | ? | -71% | -15% | ? | ?
COc1ccc(CCNC(=O)COC(=O)c2cc(OC)c(OC)cc2OC)cc1OC | -2% | i | -19% | -19%[11.3 µM] | -22% | -1%
Cc1cnc(CNc2ccnc(-c3ccc(N(C)C)cc3)n2)cn1 | . | . | . | . | -15% | -10%
Cc1ccc(S(=O)(=O)N(CC(=O)NCc2cccnc2)c2ccc(F)cc2)cc1 | 3% | i | -22% | 4% | 18µM* | -25%
Cc1cc(C)n(-c2cc(N3CCN(S(=O)(=O)c4ccc(Cl)cc4)CC3)ccc2[N+](=O)[O-])n1 | ? | i | -23% | 2% | 6.5µM* | 7.3µM*
CCOc1ccc(NC(=S)N2CCN(C/C=C/c3ccccc3)CC2)cc1 | 1% | i | -1% | 2% | 18µM* | ?

Screening results from PubChem BioAssay.
